# Where “and” joins values, the source holds several entries; their conditions need not be identical. Equal values may be shown once. Read-outs that look alike come from different tables or passages of the source.
# Key:
# [1] = system: ACVR2A; details: concentration: 1 μM, replicates: in singlicate; n = 1
# [2] = system: ACVR2B; details: concentration: 1 μM, replicates: in singlicate, n = 1
# [3] = system: ACVRL1; details: concentration: 1 μM, replicates: in singlicate; n = 1
# [4] = system: T1, ADCK3; details: concentration: 1 μM, replicates: in singlicate, n = 1
# T1 construct: gene CABC1
# [5] = system: ADCK4; details: concentration: 1 μM, replicates: in singlicate, n = 1
# [6] = system: AKT1; details: concentration: 1 μM, replicates: in singlicate, n = 1
# [7] = system: AKT2; details: concentration: 1 μM, replicates: in singlicate, n = 1
# [8] = system: AKT3; details: concentration: 1 μM, replicates: in singlicate, n = 1
# [9] = system: ALK; details: concentration: 1 μM, replicates: in singlicate, n = 1
# [10] = system: T2, AMPK-alpha1; details: concentration: 1 μM, replicates: in singlicate, n = 1
# T2 construct: gene PRKAA1
# [11] = system: T3, AMPK-alpha2; details: concentration: 1 μM, replicates: in singlicate, n = 1
# T3 construct: gene PRKAA2
# [12] = system: ANKK1; details: concentration: 1 μM, replicates: in singlicate; n = 1
# [13] = system: T4, ARK5; details: concentration: 1 μM, replicates: in singlicate, n = 1
# T4 construct: gene NUAK1
# [14] = system: T5, ASK1; details: concentration: 1 μM, replicates: in singlicate, n = 1
# T5 construct: gene MAP3K5
# [15] = system: T6, ASK2; details: concentration: 1 μM, replicates: in singlicate, n = 1
# T6 construct: gene MAP3K6
# [16] = system: AURKA; details: concentration: 1 μM, replicates: in singlicate, n = 1
# [17] = system: AURKB; details: concentration: 1 μM, replicates: in singlicate, n = 1
# [18] = system: AURKC; details: concentration: 1 μM, replicates: in singlicate, n = 1
# [19] = system: AXL; details: concentration: 1 μM, replicates: in singlicate, n = 1
# [20] = system: T7, BIKE; details: concentration: 1 μM, replicates: in singlicate, n = 1
# T7 construct: gene BMP2K
# 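Note: KINOMEscan kinase panel screen.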
structure (smiles),measurement,setting,value
C[C@@H](Oc1cc(-n2cnc3ccc(NC(=O)NC(C)(C)C)cc32)sc1C(N)=O)c1ccccc1Cl [GSK346294],%Inh,[1],0%
same,%Inh,[2],17%
same,%Inh,[3],1%
same,%Inh,[4],37%
same,%Inh,[5],31%
same,%Inh,[6],0%
same,%Inh,[7],3%
same,%Inh,[8],0%
same,%Inh,[9],0%
same,%Inh,[10],6%
same,%Inh,[11],12%
same,%Inh,[12],8%
same,%Inh,[13],11%
same,%Inh,[14],3%
same,%Inh,[15],0%
same,%Inh,[16],8%
same,%Inh,[17],22%
same,%Inh,[18],34%
same,%Inh,[19],0%
same,%Inh,[20],32%
CNc1ncnc2[nH]ncc12 [SKF-18355],%Inh,[1],4%
same,%Inh,[2],40%
same,%Inh,[3],0%
same,%Inh,[4],0%
same,%Inh,[5],10%
same,%Inh,[6],0%
same,%Inh,[7],0%
same,%Inh,[8],4%
same,%Inh,[9],0%
same,%Inh,[10],0%
same,%Inh,[11],0%
same,%Inh,[12],0%
same,%Inh,[13],0%
same,%Inh,[14],0%
same,%Inh,[15],0%
same,%Inh,[16],2%
same,%Inh,[17],34%
same,%Inh,[18],0%
same,%Inh,[19],0%
same,%Inh,[20],0%
Cc1c2ccc(N(C)c3ccnc(Nc4cccc(S(N)(=O)=O)c4)n3)cc2nn1Cc1ccccc1.Cl.Cl [GW787226],%Inh,[1],0%
same,%Inh,[2],0%
same,%Inh,[3],12%
same,%Inh,[4],0%
same,%Inh,[5],0%
same,%Inh,[6],0%
same,%Inh,[7],0%
same,%Inh,[8],0%
same,%Inh,[9],0%
same,%Inh,[10],17%
same,%Inh,[11],0%
same,%Inh,[12],0%
same,%Inh,[13],0%
same,%Inh,[14],0%
same,%Inh,[15],0%
same,%Inh,[16],29%
same,%Inh,[17],54%
same,%Inh,[18],38%
same,%Inh,[19],73%
same,%Inh,[20],0%
COc1cc(Nc2nccc(N3CCC(NC(=O)c4cccc(NC(C)=O)c4)C3)n2)cc(OC)c1OC (centres unmarked) [GSK1379754],%Inh,[1],17%
same,%Inh,[2],18%
same,%Inh,[3],0%
same,%Inh,[4],10%
same,%Inh,[5],36%
same,%Inh,[6],0%
same,%Inh,[7],0%
same,%Inh,[8],0%
same,%Inh,[9],29%
same,%Inh,[10],8%
same,%Inh,[11],12%
same,%Inh,[12],34%
same,%Inh,[13],31%
same,%Inh,[14],0%
same,%Inh,[15],0%
same,%Inh,[16],97.6%
same,%Inh,[17],0%
same,%Inh,[18],88%
same,%Inh,[19],36%
same,%Inh,[20],86%
COc1ccc(COc2cc(-n3cnc4ccccc43)sc2C(N)=O)cc1 [GSK1024304],%Inh,[1],0%
same,%Inh,[2],0%
same,%Inh,[3],0%
same,%Inh,[4],0%
same,%Inh,[5],0%
same,%Inh,[6],0%
same,%Inh,[7],0%
same,%Inh,[8],54%
same,%Inh,[9],23%
same,%Inh,[10],26%
same,%Inh,[11],0%
same,%Inh,[12],8%
same,%Inh,[13],14%
same,%Inh,[14],0%
same,%Inh,[15],0%
same,%Inh,[16],2%
same,%Inh,[17],0%
same,%Inh,[18],12%
same,%Inh,[19],0%
same,%Inh,[20],25%
Nc1nc(-c2ccc3c(N)n[nH]c3c2)cc(N2CCCC2)n1 [GSK2227430],%Inh,[1],0%
same,%Inh,[2],0%
same,%Inh,[3],0%
same,%Inh,[4],0%
same,%Inh,[5],2%
same,%Inh,[6],0%
same,%Inh,[7],3%
same,%Inh,[8],0%
same,%Inh,[9],4%
same,%Inh,[10],0%
same,%Inh,[11],0%
same,%Inh,[12],4%
same,%Inh,[13],17%
same,%Inh,[14],0%
same,%Inh,[15],0%
same,%Inh,[16],0%
same,%Inh,[17],0%
same,%Inh,[18],37%
same,%Inh,[19],0%
same,%Inh,[20],33%
O=c1cc(N2CCOCC2)nc2n(Cc3cccc(F)c3)ccn12 [GSK2297430],%Inh,[1],6%
same,%Inh,[2],0%
same,%Inh,[3],14%
same,%Inh,[4],9%
same,%Inh,[5],0%
same,%Inh,[6],0%
same,%Inh,[7],9%
same,%Inh,[8],0%
same,%Inh,[9],8%
same,%Inh,[10],5%
same,%Inh,[11],21%
same,%Inh,[12],0%
same,%Inh,[13],7%
same,%Inh,[14],0%
same,%Inh,[15],6%
same,%Inh,[16],0%
same,%Inh,[17],0%
same,%Inh,[18],32%
same,%Inh,[19],14%
same,%Inh,[20],26%
NCCNS(=O)(=O)c1ccc(-c2ccnc3[nH]ccc23)cc1 [GSK977617],%Inh,[1],0%
same,%Inh,[2]; 1 µM,2% and 0%
same,%Inh,[3],0%
same,%Inh,[4]; 1 µM,0% and 6%
same,%Inh,[5]; 1 µM,32% and 21%
same,%Inh,[6]; 1 µM,77% and 66%
same,%Inh,[7]; 1 µM,15% and 10%
same,%Inh,[8]; 1 µM,88% and 83%
same,%Inh,[9]; 1 µM,60% and 36%
same,%Inh,[10]; 1 µM,50% and 38%
same,%Inh,[11]; 1 µM,60% and 31%
same,%Inh,[12],0%
same,%Inh,[13]; 1 µM,45% and 17%
same,%Inh,[14]; 1 µM,30% and 5%
same,%Inh,[15]; 1 µM,21% and 18%
same,%Inh,[16]; 1 µM,51% and 39%
same,%Inh,[17]; 1 µM,71% and 67%
same,%Inh,[18]; 1 µM,92.4% and 84%
same,%Inh,[19]; 1 µM,93% and 87%
same,%Inh,[20]; 1 µM,97.4% and 93.3%
COc1cc2c(cc1OCCN1CCN(C)CC1)ncc1c3ccc(C#N)cc3[nH]c21,%Inh,[1],10%
same,%Inh,[2],0%
same,%Inh,[3],0%
same,%Inh,[4],0%
same,%Inh,[5],3%
same,%Inh,[6],0%
same,%Inh,[7],18%
same,%Inh,[8],0%
same,%Inh,[9],0%
same,%Inh,[10],10%
same,%Inh,[11],0%
same,%Inh,[12],54%
same,%Inh,[13],22%
same,%Inh,[14],0%
same,%Inh,[15],0%
same,%Inh,[16],0%
same,%Inh,[17],70%
same,%Inh,[18],33%
same,%Inh,[19],26%
same,%Inh,[20],100%
Cc1cccc(-c2nc(-c3ccc(S(C)(=O)=O)cc3)sc2-c2ccncc2)c1,%Inh,[1],0%
same,%Inh,[2],0%
same,%Inh,[3],0%
same,%Inh,[4],0%
same,%Inh,[5],0%
same,%Inh,[6],0%
same,%Inh,[7],20%
same,%Inh,[8],0%
same,%Inh,[9],5%
same,%Inh,[10],1%
same,%Inh,[11],7%
same,%Inh,[12],0%
same,%Inh,[13],13%
same,%Inh,[14],0%
same,%Inh,[15],15%
same,%Inh,[16],24%
same,%Inh,[17],23%
same,%Inh,[18],0%
same,%Inh,[19],12%
same,%Inh,[20],0%
